The source of these data is PubChem BioAssay (NCATS).

“And” between values parts separate entries of the source, which are not always exact repeats. Equal entries are not always repeated. Results filed as inconclusive are left out. Values without a mark were called inactive. The source made the active and inactive calls. Unless noted, the call rests on the fitted dose curve; in most records, active means well fitted curve in the direction sought with a large enough effect; inconclusive means small, poorly fitted or top-dose-only effect, or another doubt; inactive means no such curve, though single readings can be large; an effect the other way counts as inactive or inconclusive.

The first experiment in a line: Cell Viability qHTS for small molecule stabilizers of the endoplasmic reticulum resident proteome (AID 1508629).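 Further: human SH-SY5Y neuroblastoma cells carrying the GLuc-SERCaMP reporter; compound exposure about 46 h in total before the viability read; on the % scale 0 is the no-effect control and ±100 the full control effect.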 The following applies: cell viability counter-screen, 100 nM thapsigargin for final 4 h.
For the compound `CCOC(=O)c1cnc2c(cnn2CC)c1NN=C(C)C`, the max response was 4.21%.
On to `O=C(CCCN1CCC(O)(c2cccc(C(F)(F)F)c2)CC1)c1ccc(F)cc1`, for which the max response is -8.14%.
Same read-out and setting: in the case of `OC(CCN1CCCCC1)(c1ccccc1)C1CCCCC1` (stereo not given) it was 13.7%; in that of `OCCN1CCN(CCCN2c3ccccc3C=Cc3ccccc32)CC1`, -5.61%; in that of `COC(=O)[C@@H](N)Cc1ccc(O)c(O)c1`, -5.59%.
Still for that read-out and setting: under `c1cc(CN2CCCCC2)cc(OCCCNc2nc3ccccc3s2)c1` stands -7.44%.
Turning to `CN(C)C/C=C(/c1ccc(Br)cc1)c1cccnc1`, the max response was 4.56%.
For `COc1cc(C(=O)OCCCN2CCCN(CCCOC(=O)c3cc(OC)c(OC)c(OC)c3)CC2)cc(OC)c1OC`, the max response is -32.9%.
As to `Cc1nc2sccn2c(=O)c1CCN1CCC(=C(c2ccc(F)cc2)c2ccc(F)cc2)CC1`, the max response is -2.38%.
Same read-out and setting: under `CN(C)CCCN1c2ccccc2Sc2ccccc21` stands -13.5%; under `O=C(O)CN(CCN(CC(=O)O)CC(=O)O)CCN(CC(=O)O)CC(=O)O`, 25%; under `NC(=Nc1ccccc1)Nc1ccccc1`, 21.8%.
Take `CCc1cccc(N(C)C(N)=Nc2cccc3ccccc23)c1`: the max response was -28.6%.
Regarding `CN1CCN(C2=Nc3ccccc3Oc3ccc(Cl)cc32)CC1`, the max response is 14.4%.
In the case of `CCCCNc1ccc(C(=O)OCCN(C)C)cc1`, the max response was 13.7% and 3.85% and 11.6%.

Another experiment in a line: Primary qHTS for small molecule stabilizers of the endoplasmic reticulum resident proteome: Secreted ER Calcium Modulated Protein (SERCaMP) assay (AID 1508630). Further: potency means the concentration at half of the fitted maximal effect. On activity change, negative = inhibition: on the % scale 0 is the no-effect control and ±100 the full control effect. The following applies: SH-SY5Y GLuc-SERCaMP (Gaussia luciferase released on ER calcium loss) secretion, thapsigargin, luminescence; series mostly up to 38.4 µM; activity change, negative = inhibition: at the top concentration. In short, it runs like this:
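GLuc-SERCaMP-expressing SH-SY5Y cells, pretreated 16 h with compound, are challenged with thapsigargin to empty ER calcium stores; after 4 h, coelenterazine is added directly to the medium and luminescence is imaged.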
In the case of `O=C(O)CN(CCOCCOCCN(CC(=O)O)CC(=O)O)CC(=O)O`, the “activity change, negative = inhibition” value is 8.07%.
Turning to `CCOC(=O)c1cnc2c(cnn2CC)c1NN=C(C)C`, the Potency result was “inactive”.
Same read-out and setting: in the case of `N[C@@H](COP(=O)(O)O)C(=O)O` it was “inactive”; in that of `CC(C)(C)NCC(O)c1cc(O)cc(O)c1` (stereo not given), “inactive”; in that of `CC(=O)Nc1nnc(S(N)(=O)=O)s1`, “inactive”.
The same measure, in the same setting: under `Brc1c(NC2=NCCN2)ccc2nccnc12` stands “inactive”; under `NC(Cc1ccc(Cl)cc1)C(=O)O` (stereo not given), “inactive”.
With `C[C@]12CCC(=O)C=C1CC[C@@H]1[C@@H]2CC[C@@]2(C)[C@H]1CC[C@]2(O)C(=O)CO`, the Potency entry was “inactive”.
With `CC(C(=O)O)c1ccc(CC2CCCC2=O)cc1` (stereo not given), the Potency result is “inactive”.
Still for that read-out and setting: under `COc1ccc2c(c1OC)C(=O)O[C@@H]2[C@H]1c2c(cc3c(c2OC)OCO3)CCN1C` stands “inactive”.
As for `Cc1scc2c1N(C(=O)CN1CCN(C)CC1)c1ccccc1NC2=O`, the Potency entry was “inactive”.
For the compound `CC(=O)OCC1=C(C(=O)O)N2C(=O)[C@@H](NC(=O)Cc3cccs3)[C@H]2SC1`, the “activity change, negative = inhibition” value was -23%.
With `CN(C)[C@@H]1C(=O)C(C(N)=O)=C(O)[C@@]2(O)C(=O)C3=C(O)c4c(O)ccc(Cl)c4[C@@H](O)[C@H]3C[C@@H]12`, the “activity change, negative = inhibition” value is -29.1%.
Take `O=C(O)CN(CCN(CC(=O)O)CC(=O)O)CCN(CC(=O)O)CC(=O)O`: the “activity change, negative = inhibition” value was -27.6%.
As for `NC(=Nc1ccccc1)Nc1ccccc1`, the Potency was 3.16 µM (active).
Take `CC1=NS(=O)(=O)c2cc(Cl)ccc2N1`: the Potency result is “inactive”.
Consider `CN(C)C(=O)Oc1cccc([N+](C)(C)C)c1`, for which the “activity change, negative = inhibition” value is -16.1%.
Still for that read-out and setting: in the case of `NC(=O)c1ncn([C@@H]2O[C@H](CO)[C@@H](O)[C@H]2O)c1O` it was 0.511%; in that of `CCCOc1ccccc1-c1nc2n[nH]nc2c(=O)[nH]1`, -26.1%.
Consider `C[N+](C)(C)CCOC(N)=O`, for which the Potency result was “inactive”.
Regarding `CN1CCN(CC(=O)N2c3ccccc3C(=O)Nc3cccnc32)CC1`, the Potency result is “inactive”.
Regarding `NCCCNCCSP(=O)(O)O`, the Potency entry is “inactive”.
For the compound `CCCCNc1ccc(C(=O)OCCN(C)C)cc1`, the Potency entry was “inactive”.
Consider `CCO/C([O-])=N/c1c[n+](N2CCOCC2)no1`, for which the Potency entry was “inactive”.

Another experiment can be described thus: A High-Content qHTS Against Drug Library for the Identification of Small Molecules that Inhibit DYT1 Early Onset Primary Dystonia-Associated Cell Pathology (AID 1645839; calls by dose curve). The following applies: HEK293 Flp-In EGFP-delE TorsinA, punctate imaging, 48 h; series mostly up to 46.1 µM; % pathology change, negative = correction: at the top concentration. In short, it runs like this: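 In this high-content image screen, delE TorsinA mislocalization in inducible Flp-In 293 cells is scored as %pathology, with cell count serving as the counterscreen. Compound exposure lasts 48 h under tetracycline induction in reduced-serum medium.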
Consider `O=C(O)CN(CCOCCOCCN(CC(=O)O)CC(=O)O)CC(=O)O`, for which the % pathology change, negative = correction is 13.7% [at 0.369 µM].
As to `CCOC(=O)c1cnc2c(cnn2CC)c1NN=C(C)C`, the “% pathology change, negative = correction” value (from here on “% pathology change”) was 5.14%.
`O=C(CCCN1CCC(O)(c2cccc(C(F)(F)F)c2)CC1)c1ccc(F)cc1`: the “% pathology change” value is -18.8%.
In the case of `N[C@@H](COP(=O)(O)O)C(=O)O`, the “% pathology change” value is 2.82% [at 19.1 µM].
For the compound `CC(C)(C)NCC(O)c1cc(O)cc(O)c1` (stereo not given), the “% pathology change” value is -8.08%.
Same read-out and setting: under `CC(=O)Nc1nnc(S(N)(=O)=O)s1` stands -17%.
Regarding `Brc1c(NC2=NCCN2)ccc2nccnc12`, the “% pathology change” value is -7.79%.
Regarding `NC(Cc1ccc(Cl)cc1)C(=O)O` (stereo not given), the % pathology change, negative = correction was -28% [at 0.369 µM].
Turning to `C[C@]12CCC(=O)C=C1CC[C@@H]1[C@@H]2CC[C@@]2(C)[C@H]1CC[C@]2(O)C(=O)CO`, the “% pathology change” value is 10.3%.
On the same count and under the same terms, in the case of `CC(C(=O)O)c1ccc(CC2CCCC2=O)cc1` (stereo not given) it was 15.2%; in that of `COC(=O)[C@@H](N)Cc1ccc(O)c(O)c1`, 14.8%.
On the same count and under the same terms, in the case of `COc1ccc2c(c1OC)C(=O)O[C@@H]2[C@H]1c2c(cc3c(c2OC)OCO3)CCN1C` it was -1.91%; in that of `Cc1scc2c1N(C(=O)CN1CCN(C)CC1)c1ccccc1NC2=O`, 15.9%.
As for `CC(=O)OCC1=C(C(=O)O)N2C(=O)[C@@H](NC(=O)Cc3cccs3)[C@H]2SC1`, the “% pathology change” value was 8.11%.
Take `CN(C)[C@@H]1C(=O)C(C(N)=O)=C(O)[C@@]2(O)C(=O)C3=C(O)c4c(O)ccc(Cl)c4[C@@H](O)[C@H]3C[C@@H]12`: the “% pathology change” value was -3.45%.
Turning to `O=C(O)CN(CCN(CC(=O)O)CC(=O)O)CCN(CC(=O)O)CC(=O)O`, the “% pathology change” value is 17% [at 19.1 µM].
Turning to `NC(=Nc1ccccc1)Nc1ccccc1`, the “% pathology change” value was 16.8%.
Regarding `CC1=NS(=O)(=O)c2cc(Cl)ccc2N1`, the “% pathology change” value was 6.93%.
Still for that read-out and setting: under `CN(C)C(=O)Oc1cccc([N+](C)(C)C)c1` stands -4.26%; under `NC(=O)c1ncn([C@@H]2O[C@H](CO)[C@@H](O)[C@H]2O)c1O`, -0.0364%.
Same read-out and setting: under `CCCOc1ccccc1-c1nc2n[nH]nc2c(=O)[nH]1` stands 16.5%.
Same read-out and setting: under `C[N+](C)(C)CCOC(N)=O` stands 2.21%; under `CN1CCN(CC(=O)N2c3ccccc3C(=O)Nc3cccnc32)CC1`, 18.1% [at 4.63 µM]; under `NCCCNCCSP(=O)(O)O`, 18.3% [at 9.22 µM].
Turning to `CCCCNc1ccc(C(=O)OCCN(C)C)cc1`, the “% pathology change” value was -2.37%.
Same read-out and setting: under `CCO/C([O-])=N/c1c[n+](N2CCOCC2)no1` stands 15%.
